Reference: PubChem BioAssay (EPA / NIEHS)
The source made the active and inactive calls. Rule for the calls: active = hit-call score of the fitted dose curve at least 0.9, where 1 is the maximum; inactive = score below 0.9.

Tests used:
[1] = ATG_ISRE_CIS: Attagene CIS-FACTORIAL HepG2 Assay for human Interferon Regulatory Factor 1 (IRF1) binding to an Interferon-Stimulated Response Element (ISRE) (AID 2282948); conditions: HepG2 ISRE cis-reporter (Attagene), mRNA transcription readout; actives raise or lower the signal
Procedure, shortened: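 Quantitation relies on labelled RT-PCR fragments separated by capillary electrophoresis. Human HepG2 cells bearing cis-promoter reporter constructs were treated 24 h; DMSO served as baseline for bidirectional fitting.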

[2] = ATG_M_32_CIS: Attagene CIS-FACTORIAL HepG2 Assay for M32 Transcription Factor (Internal Marker) (AID 2282949); conditions: HepG2 Attagene cis-factorial M32 reporter, mRNA; actives raise or lower the signal;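 note: background control marker of the multiplexed CIS panel rather than a real target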
Procedure, shortened: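 Fluorescent capillary electrophoresis peaks of HpaI-digested, FAM-labelled RT-PCR reporter products give the signal. Source: transiently transfected human liver HepG2 cells, 24 h after chemical dosing; bidirectional fitting against DMSO.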

[3] = ATG_M_06_CIS: Attagene CIS-FACTORIAL HepG2 Assay for M06 Transcription Factor (Internal Marker) (AID 2282950); conditions: HepG2 Attagene CIS-FACTORIAL M06 internal marker reporter; actives raise or lower the signal
Procedure, shortened: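 One of many multiplexed endpoints: HepG2 reporter mRNA after 24 h dosing, detected by RT-PCR and capillary electrophoresis fluorescence; gain or loss of signal analysed against DMSO.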

[4] = biological target: Hypoxia-inducible factor 1-alpha (Homo sapiens) (UniProt Q16665); experiment: ATG_HIF1a_CIS: Attagene CIS-FACTORIAL HepG2 Assay for human Hypoxia Inducible Factor 1 (HIF1A) (AID 2282951); conditions: HepG2 Attagene cis-factorial HIF1a reporter transcription; actives raise or lower the signal
Procedure, shortened: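 Dosed 24 h, transfected HepG2 cells yielded total RNA whose reporter transcripts were RT-PCR-amplified and sized by capillary electrophoresis using fluorescent labelling; DMSO defined baseline, with gain and loss of signal both fitted.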

[5] = biological target: Hepatocyte nuclear factor 6 (Homo sapiens) (UniProt Q9UBC0); experiment: ATG_HNF6_CIS: Attagene CIS-FACTORIAL HepG2 Assay for human Hepatocyte Nuclear Factor 6 (HNF6) (AID 2282952); conditions: HepG2 Attagene cis-factorial HNF6 reporter transcription; actives raise or lower the signal
Procedure, shortened: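 HepG2 cells transiently transfected with cis-element-driven multiplexed reporter units measuring endogenous transcription factor activity. After 24 h exposure, reporter mRNA quantified by RT-PCR, FAM-labelled fragments and capillary electrophoresis; bidirectional fitting versus DMSO.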

[6] = biological target: Heat shock factor protein 1 (Homo sapiens) (UniProt Q00613); experiment: ATG_HSE_CIS: Attagene CIS-FACTORIAL HepG2 Assay for human Heat Shock Transcription Factor 1 (HSE) (AID 2282953); conditions: HepG2 HSE cis-reporter, Attagene RNA transcription; actives raise or lower the signal
Procedure, shortened: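 Using HepG2 with transfected cis-driven reporter constructs, compound effects on endogenous factor activity are scored as reporter mRNA change at 24 h. Detection: RT-PCR, HpaI digestion, capillary electrophoresis; bidirectional fitting to DMSO.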

[7] = ATG_MRE_CIS: Attagene CIS-FACTORIAL HepG2 Assay for human Metal Responsive Element (MRE) (AID 2282954); conditions: HepG2 MRE cis-reporter transcription, Attagene multiplex; actives raise or lower the signal
Procedure, shortened: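 Transient MRTU transfection of HepG2 (FuGene 6); 24 h dosing; total RNA → oligo(dT) RT, PCR, 6-FAM primer extension, HpaI cut, CE. Bidirectional fit vs DMSO.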

[8] = biological target: Paired box protein Pax-6 (Homo sapiens) (UniProt P26367); experiment: ATG_Pax6_CIS: Attagene CIS-FACTORIAL HepG2 Assay for human Paired Box 6 (PAX6) (AID 2282956); conditions: HepG2 CIS-FACTORIAL PAX6 reporter transcription, RNA readout; actives raise or lower the signal
Procedure, shortened: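 After twenty-four hours of chemical exposure, transfected HepG2 cells are harvested for RNA. Cis-promoter reporter transcripts are amplified, fluorescently labelled and sized by capillary electrophoresis, with gain and loss of signal scored against DMSO.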

[9] = ATG_PXRE_CIS: Attagene CIS-FACTORIAL HepG2 Assay for human Pregnane X Receptor Element (PXRE) (AID 2282957); conditions: HepG2 Attagene CIS-FACTORIAL PXRE reporter, mRNA; actives raise or lower the signal
Procedure, shortened: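 HepG2 cells transiently transfected with cis-element-driven multiplexed reporter units; after 24 h chemical exposure, reporter mRNA measured by RT-PCR, 6-FAM labelling, HpaI digestion and capillary electrophoresis. Bidirectional fitting relative to DMSO.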

[10] = ATG_PPRE_CIS: Attagene CIS-FACTORIAL HepG2 Assay for human Peroxisome Proliferator-activated Response Element (PPRE) (AID 2282958); conditions: HepG2 PPRE cis-element reporter, Attagene transcription factor profiling; actives raise or lower the signal
Procedure, shortened: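 Measured endpoint: PPRE-controlled reporter mRNA, detected by RT-PCR and capillary electrophoresis fluorescence, from transiently transfected HepG2 cells 24 h after dosing. Curves fitted in both directions using DMSO baseline.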

[11] = ATG_RORE_CIS: Attagene CIS-FACTORIAL HepG2 Assay for human RAR-related Orphan Receptor Element (RORE) (AID 2282959); conditions: HepG2 Attagene cis-factorial RORE reporter, mRNA; actives raise or lower the signal
Procedure, shortened: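 Transiently transfected HepG2 reporter cells were treated 24 h. Reporter transcripts were detected by RT-PCR and capillary electrophoresis, with bidirectional fitting against DMSO.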

[12] = ATG_Sox_CIS: Attagene CIS-FACTORIAL HepG2 Assay for human SRY-box transcription factor (SOX) (AID 2282960); conditions: HepG2 Attagene cis-factorial SOX reporter, mRNA; actives raise or lower the signal
Procedure, shortened: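 Gain- or loss-of-signal endpoint, fitted bidirectionally with DMSO as negative control. Based on reporter mRNA from transfected HepG2 cells harvested 24 h post-treatment and quantified via RT-PCR and capillary electrophoresis.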

[13] = biological target: Transcription factor Sp1 (Homo sapiens) (UniProt P08047); experiment: ATG_Sp1_CIS: Attagene CIS-FACTORIAL HepG2 Assay for human Specificity Protein 1 (Sp1) (AID 2282961); conditions: HepG2 Sp1 cis-reporter transcription, actives raise or lower the signal
Procedure, shortened: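 Endpoint reflects endogenous Sp1 transcriptional activity, not an exogenous fusion protein: HepG2 cells with transfected cis-regulated reporters, 24 h dosing, RT-PCR/capillary electrophoresis mRNA read-out, DMSO-normalised bidirectional fit.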

[14] = ATG_SREBP_CIS: Attagene CIS-FACTORIAL HepG2 Assay for human Sterol Regulatory Element Binding (SREBP) (AID 2282962); conditions: HepG2 Attagene cis-factorial SREBP reporter, mRNA; actives raise or lower the signal
Procedure, shortened: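 Twenty-four hours after chemical dosing of transfected HepG2 cultures, reporter RNA was converted to cDNA, amplified, end-labelled with 6-FAM and resolved by capillary electrophoresis. Responses were fitted relative to DMSO.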

[15] = biological target: Signal transducer and activator of transcription 3 (Homo sapiens) (UniProt P40763); experiment: ATG_STAT3_CIS: Attagene CIS-FACTORIAL HepG2 Assay for human Signal Transducer and Activator of Transcription 3 (STAT3) (AID 2282963); conditions: HepG2, Attagene cis-factorial STAT3 reporter transcription; actives raise or lower the signal
Procedure, shortened: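 Endogenous STAT3-responsive cis-element activity was read in transiently transfected HepG2 cells after 24 h treatment. Reporter transcripts were quantified via RT-PCR and capillary electrophoresis, with DMSO as negative control and bidirectional curve fitting.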

[16] = ATG_TA_CIS: Attagene CIS-FACTORIAL HepG2 Assay for human TA Basal Promoter (AID 2282964); conditions: HepG2 Attagene CIS-factorial TA basal promoter reporter; actives raise or lower the signal
Procedure, shortened: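 Transient MRTU transfection of HepG2 preceded 24 h compound exposure. Reporter mRNA levels were then read by RT-PCR with capillary electrophoresis, and this background-control endpoint was fitted bidirectionally to DMSO.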

[17] = ATG_TCF_b_cat_CIS: Attagene CIS-FACTORIAL HepG2 Assay for human T-Cell-Factor with beta-catenin (TCF/b-cat) (AID 2282965); conditions: HepG2 TCF/beta-catenin cis-reporter transcription, actives raise or lower the signal
Procedure, shortened: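 Endogenous TCF/LEF activity read as reporter transcript level via RT-PCR and capillary electrophoresis fluorescence in transfected HepG2, 24 h exposure; gain or loss of signal fitted against DMSO controls.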

[18] = ATG_TAL_CIS: Attagene CIS-FACTORIAL HepG2 Assay for human TAL Basal Promoter (AID 2282966); conditions: HepG2 Attagene cis-factorial TAL promoter reporter; actives raise or lower the signal;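 note: background control endpoint measuring basal TAL promoter reporter mRNA not a specific factor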
Procedure, shortened: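 HepG2 cells transiently transfected with multiplexed cis-promoter reporter units, dosed 24 h. Reporter mRNA quantified by RT-PCR, 6-FAM labelling, HpaI digestion and capillary electrophoresis; TAL basal promoter serves as background control, fitted bidirectionally versus DMSO.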

[19] = ATG_TGFb_CIS: Attagene CIS-FACTORIAL HepG2 Assay for human Transforming Growth Factor (TGF) (AID 2282967); conditions: HepG2 Attagene CIS TGFb reporter, mRNA transcription; actives raise or lower the signal
Procedure, shortened: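 After a 24-hour incubation with compound, transfected HepG2 cells were lysed for RNA; reporter cDNA was amplified, fluorescently end-labeled and separated by CE. DMSO served as baseline for bidirectional fits.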

[20] = ATG_PBREM_CIS: Attagene CIS-FACTORIAL HepG2 Assay for human Phenobarbital-responsive Enhancer Module (PBREM) (AID 2282955); conditions: HepG2 PBREM cis-reporter, Attagene multiplexed transcription; actives raise or lower the signal
Procedure, shortened: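 Transfected liver-derived HepG2 cells exposed 24 h; PBREM reporter transcript quantified via RT-PCR and capillary electrophoresis, with activity in either direction referenced to DMSO.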

Measured: AC50

Chain of Paired box protein Pax-6 (Homo sapiens) (P26367 whole entry, looked up): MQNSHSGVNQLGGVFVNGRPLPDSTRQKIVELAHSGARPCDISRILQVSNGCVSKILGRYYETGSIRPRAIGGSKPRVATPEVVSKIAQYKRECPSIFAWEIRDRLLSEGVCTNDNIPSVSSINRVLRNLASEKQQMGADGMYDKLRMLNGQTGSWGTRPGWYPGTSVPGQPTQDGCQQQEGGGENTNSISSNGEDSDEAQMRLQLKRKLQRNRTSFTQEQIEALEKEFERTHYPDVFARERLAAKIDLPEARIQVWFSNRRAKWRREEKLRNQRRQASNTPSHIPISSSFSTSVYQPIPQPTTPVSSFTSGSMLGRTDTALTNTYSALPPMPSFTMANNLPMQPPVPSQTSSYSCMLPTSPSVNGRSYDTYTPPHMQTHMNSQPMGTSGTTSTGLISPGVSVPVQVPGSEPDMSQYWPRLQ
Chain of Heat shock factor protein 1 (Homo sapiens) (Q00613 whole entry, looked up): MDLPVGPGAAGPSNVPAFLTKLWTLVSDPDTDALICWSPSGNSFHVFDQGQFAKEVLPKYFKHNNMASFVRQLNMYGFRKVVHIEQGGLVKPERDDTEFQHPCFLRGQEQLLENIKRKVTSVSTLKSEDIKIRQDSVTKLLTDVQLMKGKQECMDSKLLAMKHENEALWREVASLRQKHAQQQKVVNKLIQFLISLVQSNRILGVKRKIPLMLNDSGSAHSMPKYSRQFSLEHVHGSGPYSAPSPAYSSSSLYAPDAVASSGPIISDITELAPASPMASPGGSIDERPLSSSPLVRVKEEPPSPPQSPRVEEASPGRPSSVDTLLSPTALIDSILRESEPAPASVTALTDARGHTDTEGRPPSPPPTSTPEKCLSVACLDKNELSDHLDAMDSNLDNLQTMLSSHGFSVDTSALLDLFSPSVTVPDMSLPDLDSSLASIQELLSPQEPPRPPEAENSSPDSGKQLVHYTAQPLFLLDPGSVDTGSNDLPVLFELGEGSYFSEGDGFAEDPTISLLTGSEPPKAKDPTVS
Chain of Hepatocyte nuclear factor 6 (Homo sapiens) (Q9UBC0 whole entry, looked up, the tested form may be a part): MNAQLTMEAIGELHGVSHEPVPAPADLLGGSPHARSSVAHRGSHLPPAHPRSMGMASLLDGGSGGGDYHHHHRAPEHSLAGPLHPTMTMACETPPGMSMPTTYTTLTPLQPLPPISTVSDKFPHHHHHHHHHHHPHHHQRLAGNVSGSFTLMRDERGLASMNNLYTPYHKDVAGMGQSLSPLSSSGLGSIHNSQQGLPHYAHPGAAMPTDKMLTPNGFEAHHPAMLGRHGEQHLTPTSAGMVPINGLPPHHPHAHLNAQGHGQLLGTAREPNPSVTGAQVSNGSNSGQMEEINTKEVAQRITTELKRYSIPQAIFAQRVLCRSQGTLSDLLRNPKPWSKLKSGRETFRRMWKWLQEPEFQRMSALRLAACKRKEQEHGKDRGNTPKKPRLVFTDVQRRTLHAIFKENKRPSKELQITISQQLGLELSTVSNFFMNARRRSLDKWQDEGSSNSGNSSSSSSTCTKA
Chain of Hypoxia-inducible factor 1-alpha (Homo sapiens) (Q16665 whole entry, looked up): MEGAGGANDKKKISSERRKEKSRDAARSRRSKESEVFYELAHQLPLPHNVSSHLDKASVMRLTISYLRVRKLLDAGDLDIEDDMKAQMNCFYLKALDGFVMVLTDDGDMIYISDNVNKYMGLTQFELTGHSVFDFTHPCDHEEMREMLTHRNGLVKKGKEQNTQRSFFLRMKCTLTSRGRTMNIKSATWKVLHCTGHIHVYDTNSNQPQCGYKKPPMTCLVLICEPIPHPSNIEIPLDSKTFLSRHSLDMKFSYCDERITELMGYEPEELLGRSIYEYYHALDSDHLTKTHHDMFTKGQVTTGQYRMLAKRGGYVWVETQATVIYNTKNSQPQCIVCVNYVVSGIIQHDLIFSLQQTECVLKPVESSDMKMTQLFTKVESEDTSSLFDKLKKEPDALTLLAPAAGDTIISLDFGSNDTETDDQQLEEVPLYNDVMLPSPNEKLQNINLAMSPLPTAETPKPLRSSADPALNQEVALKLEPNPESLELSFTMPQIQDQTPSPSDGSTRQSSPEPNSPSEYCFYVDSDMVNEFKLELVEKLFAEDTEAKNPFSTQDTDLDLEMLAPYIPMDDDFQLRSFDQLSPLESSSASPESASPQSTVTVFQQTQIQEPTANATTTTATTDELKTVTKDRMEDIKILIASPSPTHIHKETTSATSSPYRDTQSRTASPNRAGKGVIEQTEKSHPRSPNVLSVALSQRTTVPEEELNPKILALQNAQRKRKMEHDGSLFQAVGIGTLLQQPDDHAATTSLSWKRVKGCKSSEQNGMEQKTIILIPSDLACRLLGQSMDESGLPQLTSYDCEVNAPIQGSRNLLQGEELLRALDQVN
Chain of Signal transducer and activator of transcription 3 (Homo sapiens) (P40763 whole entry, looked up): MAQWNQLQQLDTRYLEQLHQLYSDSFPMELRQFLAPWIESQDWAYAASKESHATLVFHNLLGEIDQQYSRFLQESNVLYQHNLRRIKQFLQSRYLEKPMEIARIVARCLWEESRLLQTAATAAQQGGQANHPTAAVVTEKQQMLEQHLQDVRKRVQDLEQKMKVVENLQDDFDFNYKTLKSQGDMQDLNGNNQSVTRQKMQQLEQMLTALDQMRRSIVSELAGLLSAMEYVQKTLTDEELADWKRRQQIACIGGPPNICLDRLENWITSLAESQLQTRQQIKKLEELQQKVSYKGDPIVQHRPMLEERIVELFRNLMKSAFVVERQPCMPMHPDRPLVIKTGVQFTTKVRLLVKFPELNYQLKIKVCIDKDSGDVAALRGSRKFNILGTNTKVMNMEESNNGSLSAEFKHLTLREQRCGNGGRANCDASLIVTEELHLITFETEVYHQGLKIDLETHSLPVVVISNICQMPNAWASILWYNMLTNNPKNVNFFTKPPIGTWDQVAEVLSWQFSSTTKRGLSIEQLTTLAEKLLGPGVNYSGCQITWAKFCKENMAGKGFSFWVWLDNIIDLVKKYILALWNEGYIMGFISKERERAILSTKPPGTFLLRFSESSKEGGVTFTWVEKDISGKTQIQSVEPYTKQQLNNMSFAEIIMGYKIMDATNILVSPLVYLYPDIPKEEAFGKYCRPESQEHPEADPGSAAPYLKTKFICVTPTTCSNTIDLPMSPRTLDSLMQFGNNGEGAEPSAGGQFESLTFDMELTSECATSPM
Chain of Transcription factor Sp1 (Homo sapiens) (P08047 whole entry, looked up, the tested form may be a part): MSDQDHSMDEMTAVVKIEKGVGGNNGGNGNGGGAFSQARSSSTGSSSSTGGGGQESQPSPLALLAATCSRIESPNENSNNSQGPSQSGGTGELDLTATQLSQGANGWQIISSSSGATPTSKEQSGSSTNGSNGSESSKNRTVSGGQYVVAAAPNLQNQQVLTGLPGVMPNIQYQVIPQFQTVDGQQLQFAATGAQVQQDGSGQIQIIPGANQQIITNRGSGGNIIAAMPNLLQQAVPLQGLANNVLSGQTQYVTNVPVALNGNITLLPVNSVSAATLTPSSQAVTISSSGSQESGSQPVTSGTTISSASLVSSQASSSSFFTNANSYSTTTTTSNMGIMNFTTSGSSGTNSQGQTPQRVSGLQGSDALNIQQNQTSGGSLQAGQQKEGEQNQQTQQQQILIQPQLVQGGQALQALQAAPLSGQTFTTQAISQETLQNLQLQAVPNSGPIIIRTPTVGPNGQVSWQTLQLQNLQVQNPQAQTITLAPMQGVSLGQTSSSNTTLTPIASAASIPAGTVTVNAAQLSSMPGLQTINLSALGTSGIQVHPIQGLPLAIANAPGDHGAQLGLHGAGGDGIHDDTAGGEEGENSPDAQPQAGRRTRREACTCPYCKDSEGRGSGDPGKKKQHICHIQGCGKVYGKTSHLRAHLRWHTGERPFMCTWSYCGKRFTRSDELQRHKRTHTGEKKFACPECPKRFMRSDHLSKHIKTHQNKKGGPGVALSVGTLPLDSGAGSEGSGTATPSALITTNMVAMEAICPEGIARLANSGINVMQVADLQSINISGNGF

Brc1cc(Br)c(Oc2c(Br)cc(Br)c(Br)c2Br)cc1Br
not listed: [20]
inactive: all other assays above

COc1cc(OC)nc(NC(=O)NS(=O)(=O)Nc2ccccc2C(=O)N(C)C)n1
not listed: [13]
inactive: all other assays above

Oc1ccc(Cc2ccccc2O)cc1
active: [9] 46 µM
not listed: [10]
inactive: all other assays above

CCCCCCOC(=O)c1ccc(O)cc1
inactive: [1] | [2] | [3] | [4] | [12] | [15] | [16] | [17] | [18]
active: [5] 52.7 µM | [6] 60.8 µM | [7] 59.6 µM | [8] 53.7 µM | [9] 13 µM | [10] 22.9 µM | [11] 51.2 µM | [13] 37.1 µM | [14] 33.4 µM | [19] 50.8 µM

CCCCCC(C)OC(=O)COc1ccc(Cl)c2cccnc12 (centres undefined)
active: [9] 7.22 µM
not listed: [20]
inactive: all other assays above

Cc1cc(C(=C2C=CC(=Nc3ccc(S(=O)(=O)O)cc3)C=C2)c2ccc(Nc3ccc(S(=O)(=O)O)cc3)cc2)cc(S(=O)(=O)O)c1N
not listed: [20]
inactive: all other assays above
